Source: PubChem BioAssay AID485317 (Broad Institute, 2010)
The campaign covered roughly 290,000 compounds. About 11,000 (3.8%) were called active. This is one part of a sample in which actives are shown more often than they occur.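 How the source made its calls: active means mean replicate inhibition above about 79%, with every replicate also reaching it (limit read from the data); inconclusive means only one of the two criteria met; inactive means mean below limit and not every replicate reaching it.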

biological target: FAD-linked sulfhydryl oxidase ALR (Homo sapiens) (UniProt P55789); assay: ALR-catalysed DTT oxidation blockers – biochemical, H2O2 detection, HRP-luminol luminescence, single point, primary screen (AID 485317); settings: purified ALR, hits give high values, concentration not given here
Sequence (P55789 whole entry, looked up): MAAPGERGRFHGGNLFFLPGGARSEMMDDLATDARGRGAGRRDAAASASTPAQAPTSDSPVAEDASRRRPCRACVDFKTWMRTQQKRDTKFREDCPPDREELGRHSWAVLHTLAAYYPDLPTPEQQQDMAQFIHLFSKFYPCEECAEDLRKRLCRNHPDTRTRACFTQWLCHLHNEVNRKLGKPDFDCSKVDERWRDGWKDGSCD

| Compound | inhibition |
| --- | --- |
| C=CC[C@@H](CC(=O)NCCO)C(=O)N[C@H](C)COC(=O)[C@@H](CC=C)CC(=O)OC(C)(C)C | 4.16% (inactive) |
| COc1ccccc1N1CCN(/N=C/c2ccc(O)cc2O)CC1 | 1.54% (inactive) |
| Cc1cccc(Nc2nnc(SCC(=O)c3c(N)n(C4CC4)c(=O)[nH]c3=O)s2)c1C | -3.29% (inactive) |
| Cc1ccc(N/N=C2\COC(C)(C)CC2=O)cc1 | 98.6% (active) |
| COc1cc2c(cc1/C=C1/NC(=O)N(c3ccccc3)C1=O)OCO2 | -7.41% (inactive) |
| Cc1ccccc1OCC(=O)NNC(=O)c1ccc(-n2cncn2)c([N+](=O)[O-])c1 | -24.1% (inactive) |
| CCCC(=O)N(CCc1ccccc1)Cc1nc2ccccc2c(=O)[nH]1 | -7.51% (inactive) |
| COc1ccc(C(=O)NCC(=O)N/N=C/c2ccc([N+](=O)[O-])o2)cc1OC | -60.3% (inactive) |
| O=C(CSc1nccn1-c1cccc(F)c1)NC1CCCC1 | -4.77% (inactive) |
| COc1ccc(C(=O)NC(=S)NNC(=O)c2c(-c3ccccc3)noc2C)cc1 | 99.2% (active) |
| Cc1cc(C)cc(N)c1 | 8.46% (inactive) |
| COc1ccc(Cl)cc1NC(=O)CN(C)C(=O)c1ccc2n[nH]nc2c1 | 2.11% (inactive) |
| CC(C)(C)OC(=O)C[C@@H]1C/C=C\C[C@@H](CC(=O)N(CCO)Cc2ccccc2)C(=O)N[C@H](Cc2ccccc2)COC1=O | -5.13% (inactive) |
| CCCCCCCN=C(C)c1ccccc1O | -17.6% (inactive) |
| Cc1cc(NC(=O)COC(=O)/C=C/c2ccc(C)o2)no1 | -2.34% (inactive) |
| CCC(c1nnc(SCC(=O)NNC(=O)c2ccccc2)n1Cc1ccccc1)N(C)C (centres undefined) | -1.21% (inactive) |
| O=C(Nc1ccccc1-c1nc2ccccc2[nH]c1=O)c1cccs1 | 1.37% (inactive) |
| Cc1ccc(-c2cc(=O)[nH]c(NCc3ccccc3)n2)cc1 | -7.47% (inactive) |
| Cc1cc(/C=N/n2cnnc2)c(C)n1-c1cccc(C(=O)O)c1 | 2.1% (inactive) |
| O=C1CSC(c2cccc(F)c2)N1c1ccccc1F (centres undefined) | 91.3% (active) |
| O=C(C1CCN(Cc2ccc(Cl)cc2)CC1)N1CCN(Cc2ccc3c(c2)OCO3)CC1 | -2.64% (inactive) |
| CCOc1ccc(CCNC(=O)COC(=O)c2c(OC)cccc2OC)cc1OCC | -5.28% (inactive) |
| COc1cc(/C=N/O)cc(Br)c1OCc1cccc(Cl)c1 | -0.717% (inactive) |

| Compound | inhibition |
| --- | --- |
| COc1ccc(C(=O)NCc2ccccc2C)cc1S(=O)(=O)NC1CCCC1 | -15.1% (inactive) |
| COc1ccc(NC(=O)CSc2nnc(-c3cccs3)n2Cc2ccco2)cc1OC | -13.2% (inactive) |
| COc1ccc(N2CCN(CCNC(=O)CCN3C(=O)COc4ccccc43)CC2)cc1 | 80.3% (active) |
| C=CCNC(=S)NNc1ncnc2sc3c(c12)CC(C)(C)OC3 | 98.8% (active) |
| O=C(Cn1nc(Cc2cccnc2)c2ccccc2c1=O)NCC1CCCO1 (centres undefined) | 98% (active) |
| O=C(c1ccc(Cl)cc1)c1cnc(Nc2ccccc2)s1 | 24.8% (inactive) |
| CC(=O)Nc1ccc(SC[C@H](Cc2ccccc2)N2CC[C@@H](C)CCC2=O)cc1 | 97.9% (active) |
| Cc1ccc(NC(=O)CSc2nnc(COc3ccccc3C)o2)cc1 | -0.274% (inactive) |
| Cc1noc(C)c1S(=O)(=O)N(C)C[C@H]1Oc2ccc(NC(=O)C3CC3)cc2C(=O)N([C@H](C)CO)C[C@@H]1C | 2.82% (inactive) |
| O=C(CN1C(=O)CSc2ncccc21)N1CCOCC1 | -36.7% (inactive) |
| Nc1scc(-c2ccncc2)c1Cl | 98.8% (active) |
| Nc1nnc(SCC(=O)Nc2ccc3nc(SCC(=O)Nc4ccccc4)sc3c2)s1 | -42% (inactive) |
| CCN1CCN(c2ccc(S(=O)(=O)N3CCCCC3)cc2NC(=O)c2cccc(NC(C)=O)c2)CC1 | -18.1% (inactive) |
| COc1ccccc1/C=N/Nc1nc(C)c(C(C)=O)s1 | 3.01% (inactive) |
| CCOc1ccc(Br)cc1S(=O)(=O)Nc1ccc(S(=O)(=O)Nc2cc(C)on2)cc1 | 13.7% (inactive) |
| COc1ccc(C2=NOC(Cn3nc(C(=O)NCc4ccc5c(c4)OCO5)cc3-c3ccccc3)C2)cc1 (centres undefined) | -0.145% (inactive) |
| CC(OC(=O)c1ccc(S(=O)(=O)N2CCOCC2)cc1)c1ccccc1 (centres undefined) | -21.1% (inactive) |
| O=C(Nc1ccc(C(=O)N2CCOCC2)cc1)Nc1cccc(C(F)(F)F)c1 | -2.29% (inactive) |
| CCC(CO)Oc1cc(NC(=O)c2ccc(Cl)cc2)c2ncn(C(C)C)c2c1 (centres undefined) | -2.2% (inactive) |
| CC(C)(C)C(=O)OCc1nc(-c2ccc(O)c(O)c2)cs1 | 99.4% (active) |
| O=C1COc2ccc(C(=O)CSc3ccc(Br)cc3)cc2N1 | -4.57% (inactive) |
| CSCC[C@H](NC(=O)N1CCn2c1nc1ccccc12)C(=O)NCc1ccc2c(c1)OCO2 | -4.75% (inactive) |
| COc1ccc2ccn(C)c2c1 | 7.82% (inactive) |

| Compound | inhibition |
| --- | --- |
| O=C(NCCCN1CCCC1=O)c1cccc(S(=O)(=O)NCc2ccccc2)c1 | 0.0635% (inactive) |
| O=C(Nc1cccc(S(=O)(=O)N2CCCC2)c1)c1cncc(Br)c1 | -0.493% (inactive) |
| CC(C)NC(=O)N1CCN(c2ccncc2S(=O)(=O)N2CCCCC2)CC1 | -2.12% (inactive) |
| O=C(COC(=O)c1ncc(Cl)c(Cl)c1Cl)NCc1ccccc1 | -2.75% (inactive) |
| CCOc1ccccc1OCC(=O)Nc1ccccc1C(=O)NC1CC1 | 20.6% (inactive) |
| Cc1cc(C)c(-c2csc(NC(=O)CCCc3nc4ccccc4c(=O)[nH]3)n2)c(C)c1 | -7.67% (inactive) |
| O=C(O)CCC(=O)Nc1ccc(N2CCOCC2)cc1 | -4.54% (inactive) |
| COc1ccccc1N(C)S(=O)(=O)c1ccc(Cl)c(C(=O)Nc2ccncc2)c1 | -13.7% (inactive) |
| COc1ccc(CNC(=O)COC(=O)CCS(=O)(=O)c2ccc(C)cc2)cc1OC | 2.97% (inactive) |
| COc1cc(N=Cc2c(O)[nH]c3ccccc23)cc(OC)c1OC | 96.6% (active) |
| CCOC(=O)NN1C(=O)c2ccccc2NC1c1cccc(O)c1 (centres undefined) | -18.3% (inactive) |
| CCNC(=S)N1CCN(S(=O)(=O)c2ccc(Cl)s2)CC1 | -2.01% (inactive) |
| O=C(NCCCN1CCOCC1)c1ccccc1NS(=O)(=O)c1ccc(F)cc1 | -11.8% (inactive) |
| Oc1cc(O)c2c(c1)OC(c1ccc(O)c(O)c1)C(O)C2 (centres undefined) | 98.2% (active) |
| O=C(Nc1cc(S(=O)(=O)N2CCCCC2)ccc1Cl)C1COc2ccccc2O1 (centres undefined) | 0.363% (inactive) |
| Cc1csc(=O)n1CC(=O)Nc1ccc(S(C)(=O)=O)cc1 | 2.59% (inactive) |
| O=C1CCc2cc(S(=O)(=O)Nc3ccc(C(F)(F)F)cc3)cc3c2N1CC3 | -0.668% (inactive) |
| Cc1cc(C(=O)OCC(=O)Nc2nccs2)c2ccccc2n1 | -1.42% (inactive) |
| COc1ccc(C2CC(c3cccs3)=NN2c2ccccc2)cc1 (centres undefined) | 97.6% (active) |
| CCOc1ccc(/C=C/C(=O)OCC(=O)c2ccccc2OC)cc1OC | 1.49% (inactive) |
| Cc1nn(CC(=O)Nc2nc3ccccc3s2)c(C)c1[N+](=O)[O-] | -2.85% (inactive) |
| CCOC(=O)[C@H]1[C@H]2COc3ccccc3[C@@H]2N2C(=O)CN(Cc3ccccc3)C(=O)[C@@]12C | -1.27% (inactive) |
| COc1ccc(NCCc2ccccn2)cc1 | 99.8% (active) |

| Compound | inhibition |
| --- | --- |
| CCOc1cc(/C=C2\SC(N3CCCCC3)=NC2=O)ccc1O | 85.2% (active) |
| COc1cccc(OCCOc2cccc(/C=N/n3cnnc3)c2)c1 | -9.36% (inactive) |
| CN(CC(=O)NC1CCCC1)S(=O)(=O)c1cnc[nH]1 | -4.3% (inactive) |
| CC1CCCCC12NC(=O)N(CC(=O)N1CCN(c3ccccc3)CC1)C2=O (centres undefined) | 33.6% (inactive) |
| Cc1[nH]n(-c2cccc(Cl)c2)c(=O)c1-c1ccc(Cl)cc1 | 32.9% (inactive) |
| COc1ccc2oc(-c3cccc(NC(=O)CSc4ccc(Cl)cc4)c3)nc2c1 | -8.13% (inactive) |
| COc1ccc(-c2nc3cnccn3c2NC(C)(C)CC(C)(C)C)cc1O | 99.6% (active) |
| CCC(CO)Oc1cc(NC(=O)c2cccc(F)c2)c2ncn(C(C)C)c2c1 (centres undefined) | -32.8% (inactive) |
| O=C(NCC(c1ccco1)N1CCc2ccccc21)c1cccc(F)c1 (centres undefined) | 95.5% (active) |
| Cc1ccc(NC(=O)N2CCC(c3nc4c(nnn4Cc4c(F)cccc4Cl)c(=O)[nH]3)CC2)cc1 | -5.17% (inactive) |
| Cc1cc(NC(=O)CSc2ncc(C(F)(F)F)cc2Cl)no1 | -1.5% (inactive) |
| CCN(CC)c1ccc(NC(=O)CN2CCN(c3ccccn3)CC2)cc1 | 99.3% (active) |
| COc1ccc(-c2nnc(SCC(=O)c3ccco3)n2-c2ccccc2)cc1 | -5.92% (inactive) |
| Cc1ccc(C(=O)NC2CCCC(C)C2C)cc1S(=O)(=O)N1CCCCC1 (centres undefined) | -6.06% (inactive) |
| NC(=O)c1oc2ccccc2c1NC(=O)Cc1ccccc1 | -7.38% (inactive) |
| CCOc1ccc(-n2c(SC(C)C(=O)OC)nc3c(c2=O)SCC3)cc1 (centres undefined) | -1.69% (inactive) |
| COc1cc(OC)cc(-c2sc3ccc(OC)cc3c2-c2ccc3cc[nH]c3c2)c1 | 0.621% (inactive) |
| CC(C)(C)OC(=O)C[C@@H]1C/C=C\C[C@@H](CC(=O)NCCO)C(=O)N[C@H](Cc2c[nH]c3ccccc23)COC1=O | -9.99% (inactive) |
| CCCCCCNC(=O)CSc1nccn1Cc1ccccc1 | -0.072% (inactive) |
| O=[N+]([O-])c1ccc(S(=O)(=O)Nc2cccc(-c3ccc(N4CCCC4)nn3)c2)cc1 | 0.216% (inactive) |
